In all, about 16,000 sequences were measured (“rpm ratio (pull-down/input)”: median about 0.94, highest 2% from about 1.7 on). This is one part of a sample in which the highest values are shown more often than they occur.
Biological target: T1, MBP-FoxP1dN (Mus musculus, UniProt P58462 326-579)
T1 sequence: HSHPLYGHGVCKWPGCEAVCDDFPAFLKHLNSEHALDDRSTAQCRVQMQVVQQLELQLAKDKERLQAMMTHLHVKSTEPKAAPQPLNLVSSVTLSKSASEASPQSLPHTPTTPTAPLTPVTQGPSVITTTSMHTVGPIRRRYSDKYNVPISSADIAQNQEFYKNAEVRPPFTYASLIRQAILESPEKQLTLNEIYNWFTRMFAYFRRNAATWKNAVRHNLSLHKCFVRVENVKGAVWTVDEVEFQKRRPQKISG
Experiment: PD-seq (MBP pull-down with sequencing); 20 mM Tris-HCl pH 7.5, 100 mM NaCl, 1.5 mM MgCl2, 0.4 uM protein, 0.1 uM dsDNA library, 30 min, room temperature, amylose pull-down; high values mean tight binding
Settings: protein: recombinant; tags: His6-MBP; chain copies: 2; dsDNA, one strand shown
In short: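 Binding is reads-per-million enrichment of pull-down over input, with replicates pooled. It comes from 30 min room-temperature incubation in Tris pH 7.5 buffer with NaCl and MgCl2 of 0.4 µM His6-MBP-tagged, N-terminally truncated mouse FoxP3 or FoxP1 fragment from E. coli with 0.1 µM Klenow-filled degenerate double-stranded DNA library, followed by amylose resin capture, three washes and Illumina sequencing of the released DNA.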

**Q.** For “GATGATTGTTCTCCCAGCTGATGAATTAGCAACTTCGAGTAAACAAATTTTCCTAATCTTTCTGTTCAAGCGCCATCTAC”, which binding signal is on record?
**A.** 1.12 RPM ratio (pull-down/input)

**Q.** For “GATGATTGTTCTCCCAGCTGATGAATTTCTTGCATCGAGTAAACAAATTTTCCTAATCTTTCTGTTCAAGCGCCATCTAC”, which binding signal is on record?
**A.** 1.27 RPM ratio (pull-down/input)

**Q.** With “GATGATTGTTCTCCCAGCTGATGAATTATAGACATCGAGTAAACAAATTTTCCTAATCTTTCTGTTCAAGCGCCATCTAC” as the sequence, how does the binding signal read?
**A.** 1.21 RPM ratio (pull-down/input)

**Q.** “GATGATTGTTCTCCCAGCTGATGAATTGCAACATTCGAGTAAACAAATTTTCCTAATCTTTCTGTTCAAGCGCCATCTAC” was tested. Which binding signal did it give?
**A.** 1.75 RPM ratio (pull-down/input)

**Q.** For “GATGATTGTTCTCCCAGCTGATGAATTTGATTGGTCGAGTAAACAAATTTTCCTAATCTTTCTGTTCAAGCGCCATCTAC”, which binding signal is on record?
**A.** 0.963 RPM ratio (pull-down/input)

**Q.** Which binding signal does the source give for “GATGATTGTTCTCCCAGCTGATGAATTGTCACGGTCGAGTAAACAAATTTTCCTAATCTTTCTGTTCAAGCGCCATCTAC” here?
**A.** 0.924 RPM ratio (pull-down/input)

**Q.** “GATGATTGTTCTCCCAGCTGATGAATTCGAATCTTCGAGTAAACAAATTTTCCTAATCTTTCTGTTCAAGCGCCATCTAC” was tested. Which binding signal did it give?
**A.** 0.84 RPM ratio (pull-down/input)

**Q.** For “GATGATTGTTCTCCCAGCTGATGAATTGATGCACTCGAGTAAACAAATTTTCCTAATCTTTCTGTTCAAGCGCCATCTAC”, which binding signal is on record?
**A.** 1.72 RPM ratio (pull-down/input)

**Q.** For “GATGATTGTTCTCCCAGCTGATGAATTTTCTTATTCGAGTAAACAAATTTTCCTAATCTTTCTGTTCAAGCGCCATCTAC”, which binding signal is on record?
**A.** 0.953 RPM ratio (pull-down/input)

**Q.** “GATGATTGTTCTCCCAGCTGATGAATTTTCTGTTTCGAGTAAACAAATTTTCCTAATCTTTCTGTTCAAGCGCCATCTAC” was tested. Which binding signal did it give?
**A.** 0.977 RPM ratio (pull-down/input)

**Q.** How did the binding signal turn out when “GATGATTGTTCTCCCAGCTGATGAATTTGCGTTGTCGAGTAAACAAATTTTCCTAATCTTTCTGTTCAAGCGCCATCTAC” was run?
**A.** 1.29 RPM ratio (pull-down/input)

**Q.** “GATGATTGTTCTCCCAGCTGATGAATTATGTTATTCGAGTAAACAAATTTTCCTAATCTTTCTGTTCAAGCGCCATCTAC” was tested. Which binding signal did it give?
**A.** 2.18 RPM ratio (pull-down/input)

**Q.** With “GATGATTGTTCTCCCAGCTGATGAATTGGAAGGCTCGAGTAAACAAATTTTCCTAATCTTTCTGTTCAAGCGCCATCTAC” as the sequence, how does the binding signal read?
**A.** 0.76 RPM ratio (pull-down/input)

**Q.** Which binding signal does the source give for “GATGATTGTTCTCCCAGCTGATGAATTCAAGCTCTCGAGTAAACAAATTTTCCTAATCTTTCTGTTCAAGCGCCATCTAC” here?
**A.** 0.854 RPM ratio (pull-down/input)

**Q.** “GATGATTGTTCTCCCAGCTGATGAATTAATTCAATCGAGTAAACAAATTTTCCTAATCTTTCTGTTCAAGCGCCATCTAC” was tested. Which binding signal did it give?
**A.** 0.961 RPM ratio (pull-down/input)

**Q.** With “GATGATTGTTCTCCCAGCTGATGAATTTTTGCTTTCGAGTAAACAAATTTTCCTAATCTTTCTGTTCAAGCGCCATCTAC” as the sequence, how does the binding signal read?
**A.** 1.83 RPM ratio (pull-down/input)

**Q.** “GATGATTGTTCTCCCAGCTGATGAATTTCAAATTTCGAGTAAACAAATTTTCCTAATCTTTCTGTTCAAGCGCCATCTAC” was tested. Which binding signal did it give?
**A.** 0.846 RPM ratio (pull-down/input)

**Q.** With “GATGATTGTTCTCCCAGCTGATGAATTTAGTGAATCGAGTAAACAAATTTTCCTAATCTTTCTGTTCAAGCGCCATCTAC” as the sequence, how does the binding signal read?
**A.** 0.958 RPM ratio (pull-down/input)

**Q.** “GATGATTGTTCTCCCAGCTGATGAATTTGGTACGTCGAGTAAACAAATTTTCCTAATCTTTCTGTTCAAGCGCCATCTAC” was tested. Which binding signal did it give?
**A.** 0.997 RPM ratio (pull-down/input)

**Q.** How did the binding signal turn out when “GATGATTGTTCTCCCAGCTGATGAATTGTGTGTATCGAGTAAACAAATTTTCCTAATCTTTCTGTTCAAGCGCCATCTAC” was run?
**A.** 1.92 RPM ratio (pull-down/input)

**Q.** “GATGATTGTTCTCCCAGCTGATGAATTCATTGCATCGAGTAAACAAATTTTCCTAATCTTTCTGTTCAAGCGCCATCTAC” was tested. Which binding signal did it give?
**A.** 1.24 RPM ratio (pull-down/input)

**Q.** With “GATGATTGTTCTCCCAGCTGATGAATTGTTTGGGTCGAGTAAACAAATTTTCCTAATCTTTCTGTTCAAGCGCCATCTAC” as the sequence, how does the binding signal read?
**A.** 1.79 RPM ratio (pull-down/input)
